# Data taken from ChEMBL document CHEMBL4513216, “Probing the Open Global Health Chemical Diversity Library for Multistage-Active Starting Points for Next-Generation Antimalarials” (ACS Infect Dis, 2020).
# Hit rate of the full screen: of about 69,000 compounds, about 8,600 (12%) showed an effect of 50% or more. The full list was thinned out, with strong results kept by preference.
# System: Plasmodium berghei
# Assay: Screen against P. berghei liver stage (PbLuc), transformed with Luciferase, at 10uM
# Type: functional, HepG2
# Details: tested at 10 uM
row,SMILES,INHIBITION
1,CC1COCCN1Cc1nc(-c2cccc(C(F)(F)F)c2)no1 (stereo not drawn),9.54%
2,CC(C)(C)c1cc(NC(=O)C2CCCO2)n(-c2ccccn2)n1 (stereo not drawn),52.5%
3,CN(Cc1ccncc1)c1cncc(Br)c1,33.4%
4,C=Cc1ccc(C(=O)N2CCCC(Nc3ccc(F)cc3)C2)cc1 (stereo not drawn),36.8%
5,CN1CCCN(C(=O)NCCNc2ncccn2)CC1,16.8%
6,CCOCC1c2c(ncn2C(C)C)CCN1C(=O)C1CC1 (stereo not drawn),76.4%
7,CCCn1nnc2c(sc3nc(N4CCOCC4)c4c(c32)CCC4)c1=O,80.6%
8,CCc1cnc(CN(C)C2CCN(CC3CCC3)C2)o1 (stereo not drawn),-0.532%
9,COc1ccc(C(C)NCc2cscn2)cc1Cn1cccn1 (stereo not drawn),41.4%
10,NC1CCN(C(=O)c2c(F)cccc2Br)CC1,28.7%
11,O=C(c1cccnc1SCc1ccccc1)N1CC[C@@H](O)C1,-34%
12,COCC(=O)N1CCC(c2csc(NC(C)=O)n2)CC1,17.1%
13,O=C(Cc1c(F)cccc1Cl)NC1CCCCNC1=O (stereo not drawn),-1.85%
14,C[C@@H]1CN(Cc2cccnc2)C[C@]12CCN(CCN1CCCC1)C2=O,37.1%
15,COCC(=O)N1CCc2ccccc2C12CCNCC2,40.5%
16,COC(=O)CC1CCCCN1CC(=O)Nc1cc(F)ccc1F (stereo not drawn),47.2%
17,CN(Cc1ccc(-n2cccn2)cc1)Cc1cnc(N(C)C)nc1,37.4%
18,Cc1ccc(-c2nc(C3CCN(C(=O)c4cnn(C)c4)CC3)no2)cn1,30.5%
19,CO[C@H]1CN(S(=O)(=O)c2ccc(C)cc2)C[C@@]12CCCO2,16.5%
20,CN1CCN([C@@H]2CCN(C3CCOCC3)[C@H]2Cc2cnn(C)c2)CC1,-8.85%
21,Cc1nc(C)n(CC2CCCN(Cc3noc(C)n3)C2)n1 (stereo not drawn),56.6%
22,CN(C)CCOCc1cncc2c1CCN(C1CCOCC1)C2,12.6%

row,SMILES,INHIBITION
1,CCOC(=O)c1sc(NC(=O)CCCC(=O)O)c(C#N)c1C,28.2%
2,Cc1nnc(NC(=O)CCc2c(C)nn3cnnc3c2C)s1,16.6%
3,COC(=O)c1ccc(-c2noc(CN(CCO)Cc3cccs3)n2)cc1,51%
4,CN(C)c1ccc(C(=O)Nc2ccn(CCc3ccncc3)n2)cc1,5.91%
5,CCc1cnc(CN(C)C2CCN(CC(=O)Nc3cc(C)on3)C2)o1 (stereo not drawn),-32%
6,O=C([C@H]1C[C@@H]2CCN(C3CCOCC3)C[C@@H]2O1)N1CCOCC1,-15.5%
7,Cc1oc(-c2ccco2)nc1CN1CCc2cncnc2C1,45.4%
8,CC(C)NC(=O)C(NC(=O)N1CCN(c2ccc(Cl)cc2)CC1)C(C)C (stereo not drawn),-9.39%
9,Cc1nc(Nc2nnc(C)s2)cc(C2CCCN2)n1 (stereo not drawn),-24.595%
10,COc1cccc(OCC(=O)NS(=O)(=O)c2cccnc2)c1,-19.05%
11,O=C(Nc1ccccc1)N1CCn2c(nnc2C2CCCN2)C1 (stereo not drawn),46.6%
12,COCCn1cncc1CN1CCCC(C(=O)Cc2ccccc2)C1 (stereo not drawn),20.5%
13,COc1ccc(Br)c(C(=O)NC(CC(=O)O)c2cccs2)c1 (stereo not drawn),33.8%
14,Cc1ccc(CN(C)C(=O)C(C)n2ccnc2C(C)C)o1 (stereo not drawn),33%
15,Cc1ccc(CCN[C@@H]2c3ccccc3C3(CCNCC3)[C@H]2O)s1,54.4%
16,CC(C)C(=O)NS(=O)(=O)c1ccc2c(c1)N(C)CCC2,39.2%
17,CCOc1ncccc1CNC(=O)c1cccc(C)n1,38.25%
18,CN(Cc1ccco1)[C@@H]1CN(Cc2ccncc2)C[C@@H]2CCCO[C@@H]21,23.5%
19,COCC1c2nnn(CC3CC3)c2CCN1C(=O)c1sccc1C (stereo not drawn),72.3%
20,Cc1cccc2nc(CNC(=O)N3CCC(OCC4CC4)CC3)cn12,51.2%
21,Cc1cccc(OCCC(=O)NC(C)c2nnc3n2CCC3)c1 (stereo not drawn),26.4%
22,CC(=O)N1CCCC(c2nnc3n2CCN(C(=O)C2CCCCC2)C3)C1 (stereo not drawn),33.39%

row,SMILES,INHIBITION
1,CC(C)Cn1nc(-c2ccc(C(=O)O)cc2)cc1-c1ccc(F)cc1,54.3%
2,O=C(CCN1CCOC(CNc2cccnn2)C1)NC1CCCCC1 (stereo not drawn),9.64%
3,Cc1ccc(CN(C)C(=O)CN2CCCC(Cn3cncn3)C2)cc1 (stereo not drawn),51.1%
4,Cc1nnc(C(C)N(C)Cc2c(C)nn(-c3ccccc3)c2C)o1 (stereo not drawn),-10.8%
5,CN1C(=O)C2(CCN(CC3CCC3)C2)c2ccccc21 (stereo not drawn),88.2%
6,Cc1cnc(CN(C)C2CCN(Cc3nc4ccccc4o3)C2)o1 (stereo not drawn),13.3%
7,COc1ccc(CN2C[C@@H](OCc3csc(C)n3)[C@H]3COC[C@H]32)cc1,-21.5%
8,CCOc1ccc(C2SCC(=O)Nc3c2c(=O)[nH]n3C(CC)CC)cc1 (stereo not drawn),-19.7%
9,COc1ccncc1NC(=O)c1[nH]nc(C(C)C)c1Br,31.1%
10,COc1ccccc1CC(=O)N1CCCC(c2cc(C)[nH]n2)C1 (stereo not drawn),-24.2%
11,Cc1cc(C(=O)N2CC[C@H](N3CCN(C)CC3)[C@H](CCCO)C2)n(C)n1,-27.5%
12,N#Cc1ccccc1N1CCCN(C(=O)CCc2ccsc2)CC1,19.2%
13,COc1ccc(-c2cc(C3CCOC3)c(C#N)c(N)n2)cn1 (stereo not drawn),6.69%
14,COc1ncccc1CN1Cc2nccn2CC(CN2CCCC2)C1 (stereo not drawn),72%
15,N#Cc1nc(COc2ccc3c(c2)OCO3)oc1NC1CCCCC1,72.1%
16,Cn1cnc(S(=O)(=O)N2CCN(Cc3ccco3)CC2)c1Cl,32.7%
17,Cc1cnn(CCNCc2nnc(C3CC3)o2)c1,21.2%
18,Cc1nnc(NCC2(c3ccccc3)CCC2)c(C#N)c1C,92.1%
19,O=C(NCc1cc[nH]n1)NCC(c1ccccc1)N1CCOCC1 (stereo not drawn),15.8%
20,Cc1ccc(C)c(C(=O)NC2CCC(N3C(=O)CCC3=O)CC2)c1 (stereo not drawn),-56.4%
21,N#Cc1ccccc1OCCN1CCC(C(=O)N2CCOCC2)CC1,70.3%
22,COCCCNS(=O)(=O)c1ccc2c(c1)NC(=O)C(C)O2 (stereo not drawn),-35.5%

row,SMILES,INHIBITION
1,CSCc1ccc(N2CCN(c3ccc(Cl)cn3)CC2)nc1,38.3%
2,CN1CCC2(CC1)C(=O)N(c1cccnc1)c1ccc(F)cc12,-45.8%
3,Cc1ccc(CN2CCc3c(CN4CCCC4)n[nH]c3C2)s1,26.5%
4,c1ccc(-c2cc(CNCCN3CCCC3)c3nnnn3c2)cc1,-5.71%
5,Cc1cc(N2CCOC(c3ccc(N(C)C)cn3)C2)nc(N)n1 (stereo not drawn),-0.6%
6,C[C@]1(O)CN(CCO)CC[C@@H]1Oc1cccc(F)c1,59%
7,CN1CCC(NC(=O)Nc2cnn(-c3ccccc3Cl)c2)CC1,-10.1%
8,O=C(c1scc2c1OCCO2)N1CCOC(Cc2cccc(F)c2)C1 (stereo not drawn),-22%
9,Cn1c(CN2CCOC(Cn3cncn3)C2)nc2ccccc21 (stereo not drawn),-4.93%
10,CC(C)c1nc(NS(=O)(=O)c2ccccc2Cl)no1,2.61%
11,Cc1nc(C)n(C2CCCN(C(=O)c3c(C)nn4cccnc34)C2)n1 (stereo not drawn),26.4%
12,Brc1ccc2[nH]c3c(c2c1)CCCC3c1nn[nH]n1 (stereo not drawn),0.0996%
13,O=C(NCCc1nnc[nH]1)Nc1cccc(SC(F)F)c1,51.7%
14,O=C(CN1CCCC1CC(=O)c1ccccc1)NCc1ccccn1 (stereo not drawn),1.93%
15,CCc1nc(C2CCCN2CC(=O)N2CCc3ccccc32)no1 (stereo not drawn),23.5%
16,Cc1ccc(CN2CCOC(c3cnccn3)C2)s1 (stereo not drawn),16.82%
17,CCn1cc2c(n1)CN(C(=O)c1ccncc1)CC2COCC1CC1 (stereo not drawn),-30.1%
18,CCn1ccc2ccnc(CC3CN(C(=O)Cn4ccnc4C)C3)c21,6.26%
19,CN(C)C1CCCN(C(=O)c2cccc(-c3ncc[nH]3)c2)CC1 (stereo not drawn),12.8%
20,C[C@@H](CO)NC(=O)c1ccc2nc(NS(C)(=O)=O)sc2c1,54.2%
21,COc1ccccc1N1CCN(Cc2ncc(C)c(OC)c2C)CC1=O,37.4%
22,CCNc1nc(N(C)C)nc(-n2cnc(SC)n2)n1,46.1%

row,SMILES,INHIBITION
1,O=C(c1cc2cccc(F)c2[nH]1)N1C[C@@H](O)[C@H](N2CCOCC2)C1,-9.08%
2,CC(C)(C)n1cc(C(=O)N2CCN(Cc3ccccc3F)CC2)cn1,71.4%
3,COC[C@@H]1CCC[C@@]12CN(C(=O)N(C)C)CCO2,28.5%
4,COc1c(CNC2CCSc3ccc(F)cc32)c(C)nn1C (stereo not drawn),75.2%
5,Cc1ccc(-c2cc(CN3CCOC(Cn4cncn4)C3)on2)cc1 (stereo not drawn),24.6%
6,O=C(NCCC1CCCCO1)c1cc(COc2cncc(Cl)c2)on1 (stereo not drawn),59.3%
7,COc1cccc(-n2nnc(C(=O)N3CCOC(C)C3)c2C)c1 (stereo not drawn),14.05%
8,CC(=O)N1CCCN(C(=O)NC(C)Cn2ccnc2)CC1 (stereo not drawn),24.2%
9,O=C1NC2(CCN(Cc3cccnc3)CC2)CC1c1cccnc1 (stereo not drawn),-12.1%
10,Cc1ccc(CN2Cc3nccn3CC(CN(C)C)C2)s1 (stereo not drawn),64.9%
11,CC(C)NC(=O)Nc1ncc(-c2cccnc2)s1,-42.9%
12,CC(NC(=O)Nc1cccnc1N1CCCC1)c1ccccn1 (stereo not drawn),-17.9%
13,O=S(=O)(Cc1c(F)cccc1F)NCCOc1cccnc1,42.4%
14,c1cnnc(N2CCCC2CNCCc2cccs2)c1 (stereo not drawn),91%
15,O=C(c1ccc(N2CCCC2)nn1)N1CCCC(n2ccnc2)C1 (stereo not drawn),29.2%
16,c1ccc2c(c1)CC(CNCc1ccncc1)(N1CCCCC1)C2,12.3%
17,NC(=O)COc1cccc(CN2CCCC2c2ccc[nH]2)c1 (stereo not drawn),62.6%
18,Cc1cnn(CCNCC(=O)NC(C)c2ccc3c(c2)OCCO3)c1 (stereo not drawn),8.64%
19,CCc1n[nH]c(=O)c(C(=O)N2CCOC3(CCCC3)C2)c1CC,48.2%
20,O=C(CCc1cc2n(n1)CCCNC2)NCCCSC1CCCCC1,40.3%
